ELG1 genotox: genotoxicity induction in ELG1-luciferase HEK293T cells; 330,000 tested, 1.3% active; HEK293T ELG1-luciferase reporter, luminescence, 16 h; Potency, µM (series often up to 46 µM), without a hit: at the top dose activity change, positive = activation, usual class: activators; note: % of control where 0% means no effect; nearly all actives have a fitted effect of over 60% in size
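Quantitative HTS format in 1536-well plates. HEK293T ELG1-luciferase reporter cells receive test compound and are incubated 16 hr at 37 °C, 5% CO2; ONE-Glo added, 30 min room temperature, then luminescence read.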
Rab9 prom act: activators of Rab9 promoter | Huh7 Rab9 promoter-luciferase reporter, luminescence, 24 h | Potency, µM (doses to about 9.22 µM), without a hit: at the highest dose activation, negative = inhibition, usual class: activators | 320,000 tested, 2.8% active | AID 485297; note: % of control where 0% means no effect; nearly all actives have a fitted effect of over 60% in size
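Luminescence from Amplite-detected luciferase (10 minutes, ambient) reports Rab9 promoter activation. Before that, stable Rab9-luciferase Huh7 cells (1500/well, reduced-serum OP-MEM I plus 10% FBS) were exposed to compound for 24 hours at 37C.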
FLuc counter: inhibits or activates purified firefly luciferase, miR-21 counter-screen | AID 588342 | 360,000 tested, 6.9% active | purified FLuc, Km substrates, luminescence inhibition | Potency, µM (top dose mostly 57.5 µM), without a hit: at the top dose activity change, negative = inhibition, usual class: inhibitors;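 note: plate controls were vehicle for no effect and reference inhibitor for full effect; nearly all actives have a fitted effect of over 55% in size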
Target sequence (P08659 whole entry, looked up): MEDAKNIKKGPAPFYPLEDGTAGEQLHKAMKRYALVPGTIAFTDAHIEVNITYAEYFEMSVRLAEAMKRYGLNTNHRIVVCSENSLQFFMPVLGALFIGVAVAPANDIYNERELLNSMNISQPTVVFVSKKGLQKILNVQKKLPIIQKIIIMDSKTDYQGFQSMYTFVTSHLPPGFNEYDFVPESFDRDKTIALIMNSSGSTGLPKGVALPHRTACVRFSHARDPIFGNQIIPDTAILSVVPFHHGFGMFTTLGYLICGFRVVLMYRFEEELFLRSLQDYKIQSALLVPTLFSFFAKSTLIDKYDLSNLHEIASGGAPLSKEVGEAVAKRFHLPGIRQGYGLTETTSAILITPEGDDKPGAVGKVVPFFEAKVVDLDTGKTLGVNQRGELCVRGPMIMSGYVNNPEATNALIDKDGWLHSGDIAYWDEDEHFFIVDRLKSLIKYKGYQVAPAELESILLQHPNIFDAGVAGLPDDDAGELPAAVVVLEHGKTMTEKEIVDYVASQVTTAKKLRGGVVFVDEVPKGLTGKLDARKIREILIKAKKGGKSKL
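Purified P. pyralis luciferase (10nM final) with 10uM D-luciferin and 10uM ATP (Km levels) in 50mM Tris acetate pH 7.5, 10mM Mg acetate, 0.01% Tween-20, 0.05% BSA; qHTS 6-point titration, ~60 µM downward; luminescence read.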
SMN2 splice up: enhancers of SMN2 splice variant expression. 210,000 tested, 2.8% active. Potency, µM (series often up to 46.1 µM), inactives show top-dose activity change, positive = activation, actives largely listed as activators. HEK293 SMN2-luciferase splicing reporter, luminescence, 30-36 h; note: % of control where 0% means no effect; nearly all actives have a fitted effect of over 55% in size
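HEK293 cells carry an SMN2 […]–luciferase reporter in which exon 7 inclusion puts luciferase in frame. Cells were plated 10-12 h before compound addition, then incubated 30-36 h at 37C. ONE-Glo luminescence was read; sodium butyrate at 4.5 mM final served as control.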
NPC1 prom act: activates the NPC1 promoter; AID 485313; Huh7 NPC1 promoter luciferase reporter, 24 h; 320,000 tested, 2.4% active; Potency, µM (highest dose often 9.22 µM), for the others: at the top dose activation, actives largely listed as activators; note: % of control where 0% means no effect; nearly all actives have a fitted effect of over 60% in size
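Cells: Huh7 expressing luciferase under the NPC1 promoter, 1500/well. Seeded 2 h, compound added, incubated 24 h at 37 °C. Luciferase reagent, 10 min ambient, then luminescence.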
The depositor's hits bear a star; [ ] = another dose, or the depositor's remark. A selection: hits, their analogues and other compounds. The true share with any hit is near 7.4%. Calls come from the whole dose curve; as a rule, active = well fitted curve in the direction sought with a large enough effect; inconclusive = small, poorly fitted or top-dose-only effect, or another doubt; inactive = no such curve, though single readings can be large; an effect the other way counts as inactive or inconclusive. Potency is the fitted concentration of half-maximal effect.

Cc1cc(C)cc(OCC(=O)Nc2ccc(N3CCCCC3)cc2)c1 was read as ELG1 genotox 1.0%, Rab9 prom act -2.0%, FLuc counter 9.1% and NPC1 prom act -3.4%.
CCCOc1ccc(OCCSc2ncccn2)cc1 was read as ELG1 genotox 10.3µM*, Rab9 prom act 3.98µM*, FLuc counter 6.75µM*, SMN2 splice up 15.8µM* and NPC1 prom act 3.16µM*.
Screening O=[N+]([O-])c1cccc(-c2noc(-c3ccco3)n2)c1 returned ELG1 genotox inconclusive, Rab9 prom act 2.51µM*, FLuc counter 9.53µM* and NPC1 prom act 3.55µM*.
`COc1ccc(-c2csc(NC(=O)C3CCN(C(=O)c4ccc(F)cc4)CC3)n2)cc1OC` gave ELG1 genotox -11.0%, Rab9 prom act -19.8%, FLuc counter -5.1% and NPC1 prom act -11.4%.
`O=C(O)c1ccc(Nc2nc3ccccc3n3cnnc23)cc1` gave FLuc counter 7.57µM* and SMN2 splice up 0.4%.
Screening Cn1cccc1CNC(=O)Nc1ccccc1 returned ELG1 genotox inconclusive, Rab9 prom act inconclusive, FLuc counter 19µM*, SMN2 splice up inconclusive and NPC1 prom act 27.7%.
`CCN(C(=O)CCS(=O)(=O)c1cc2[nH]c(=O)c(=O)[nH]c2cc1C)c1ccccc1` gave FLuc counter -6.6%.
CC(C)c1ccc(NC(=O)C2CC3CCC2C3)cc1 (stereo not drawn) was read as ELG1 genotox 20.6µM*, Rab9 prom act 3.16µM*, FLuc counter 10.7µM* and NPC1 prom act 3.55µM*.
`CS(=O)(=O)c1ccccc1C(=O)Nc1ccc(-c2nc3ccccc3o2)cc1` gave ELG1 genotox 8.8%, Rab9 prom act inconclusive, FLuc counter 23.9µM* and NPC1 prom act inconclusive.
`CCC(C)NC(=O)c1cnn(-c2cccc(F)c2)c1-n1cccc1` (stereo not drawn) gave FLuc counter -12.9%.
c1ccc(-c2csc(Nc3nc(N4CCOCC4)nc(N4CCOCC4)n3)n2)cc1 was read as ELG1 genotox 0.9%, Rab9 prom act -9.0%, FLuc counter 3.3%, SMN2 splice up -13.8% and NPC1 prom act -5.0%.
For CC(C)N(CCCNC(=O)Cn1c(=O)c2cccn2c2ccc(F)cc21)Cc1ccccc1 the results were ELG1 genotox 4.2%, Rab9 prom act -0.1%, FLuc counter 6.5% and NPC1 prom act -3.0%.
`N/C(=N\OC(=O)c1ccc(=O)n(Cc2ccccc2)c1)c1ccccn1` gave ELG1 genotox 14.3%, Rab9 prom act 2.9%, FLuc counter inconclusive, SMN2 splice up -4.5% and NPC1 prom act 0.2%.
For COC(=O)c1scc(-c2ccccc2)c1S(=O)(=O)Nc1cccc(C)c1C the results were FLuc counter 4.3%.
Screening CC(C)C[C@@H](CSc1ccccc1)N1CCN(CC(C)C)CCC1=O returned ELG1 genotox inconclusive, Rab9 prom act inconclusive, FLuc counter 15.1µM* and NPC1 prom act inconclusive.
Cc1cccc(NC(=O)c2c(C)nn(-c3ccccc3)c2Cl)c1 was read as ELG1 genotox 10.6%, Rab9 prom act inconclusive, FLuc counter 13.5µM*, SMN2 splice up 18.8% and NPC1 prom act inconclusive.
`O=C(O)c1cc(/C=C/C(=O)c2cc(F)ccc2O)c2c(c1)COCO2` gave ELG1 genotox 11.6%, Rab9 prom act -1.8%, FLuc counter 30.1µM* and NPC1 prom act 0.8%.
Screening COc1ccc2oc(C(=O)OCC(=O)N3CCCCC3C)c(C)c2c1 (stereo not drawn) returned ELG1 genotox 10.0%.
Screening Cc1ccc(SCc2ccc(C(=O)N3CCCC3)cc2)cc1 returned ELG1 genotox 13.4%, Rab9 prom act inconclusive, FLuc counter 16.9µM*, SMN2 splice up inconclusive and NPC1 prom act 24.7%.
Cc1cccc(C(=O)Nc2ccc(N3CCN(S(C)(=O)=O)CC3)cc2)c1 was read as ELG1 genotox 13.8%, Rab9 prom act 3.98µM*, FLuc counter inconclusive, SMN2 splice up inconclusive and NPC1 prom act 4.47µM*.
`CN(C(=O)c1ccco1)c1nc2c(s1)CCCC2` gave ELG1 genotox inconclusive, Rab9 prom act 0.891µM*, FLuc counter 2.39µM*, SMN2 splice up 14.1µM* and NPC1 prom act 0.708µM*.
Screening CC(=O)Nc1ccc2nc3c(=O)[nH]c(=O)[nH]c3nc2c1 returned FLuc counter -3.1% and SMN2 splice up 4.7%.
For O=C(Nc1ccc(S(=O)(=O)Nc2cnc3ccccc3n2)cc1)c1ccc(Br)o1 the results were ELG1 genotox -6.2%, Rab9 prom act -5.2%, FLuc counter 16.9µM*, SMN2 splice up -26.1% and NPC1 prom act -0.1%.
`COC(=O)c1sccc1NC(=O)Nc1ccc(OC)cc1` gave ELG1 genotox inconclusive, Rab9 prom act 20.3%, FLuc counter 1.69µM* and NPC1 prom act 17.8%.
`Cc1ccc(-c2cc3ncc(C#N)c(N)n3n2)cc1` gave ELG1 genotox inconclusive, Rab9 prom act 2.82µM*, FLuc counter -19.4%, SMN2 splice up inconclusive and NPC1 prom act 2.82µM*.
For O=C1C=C(c2ccc3ccccc3c2)C[C@@H](c2ccc(F)cc2)C1 the results were ELG1 genotox 5.1%, Rab9 prom act -3.8%, FLuc counter inconclusive and NPC1 prom act 26.8%.
CCOC(=O)/C=C/C(=O)N1CCc2ccccc21 was read as ELG1 genotox 1.1%, Rab9 prom act 3.8%, FLuc counter 10.7µM*, SMN2 splice up -5.7% and NPC1 prom act 0.3%.
Cc1ccc(NC(=O)CSc2ncccc2C(=O)Oc2cccc([N+](=O)[O-])c2)cc1Cl was read as ELG1 genotox 23.1µM*, Rab9 prom act inconclusive, FLuc counter inconclusive, SMN2 splice up 11.2µM* and NPC1 prom act 4.47µM*.
For COc1ccc(OCc2nc3ccccc3[nH]2)cc1 the results were ELG1 genotox 1.84µM*, Rab9 prom act 0.562µM*, FLuc counter 3.38µM*, SMN2 splice up 11.2µM* and NPC1 prom act 1.58µM*.
`Cn1nnnc1SCc1ccc(C(=O)Nc2ccccc2F)cc1` gave ELG1 genotox inconclusive, Rab9 prom act inconclusive, FLuc counter inconclusive, SMN2 splice up 2.5% and NPC1 prom act inconclusive.
Screening CS(=O)(=O)Nc1ccc(C2=NN(C(=O)c3ccco3)C(c3ccc(F)cc3)C2)cc1 (stereo not drawn) returned ELG1 genotox -4.1%, Rab9 prom act -2.6%, FLuc counter -2.7%, SMN2 splice up -56.5% and NPC1 prom act -3.0%.

Bioassay records: PubChem BioAssay, National Center for Advancing Translational Sciences (NCATS)
